Bioassay records as filed in PubChem.
Gli-Sufu block: Gli-Sufu pathway antagonists, primary screen, luciferase luminescence, Sufu-KO-LIGHT cells, uHTS; Sufu-KO-LIGHT fibroblasts, Gli luciferase reporter luminescence; inhibition, % at 5 µM; hit rate 0.74% among 340,000; AID 588413, 2011;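 active = inhibition above about 55%, limit read from the data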;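 note: 0% = DMSO-treated cells and 100% = wells with medium but no cells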
Jurkat NFkB inh: inhibitors of induced NF-kB luciferase reporter, primary screen, TCR NF-kB activation inhibitor project, cell-based, luminescence, uHTS; Jurkat, PMA/ionomycin-induced NF-kB luciferase reporter; hit rate 0.53% among 330,000; inhibition, % at 4 µM; in the data active = inhibition above about 50%
esBAF inh: Bmi1 luciferase reporter increase in mESCs, primary screen, esBAF inhibitor project, mouse ES cells, Bmi1 luciferase knock-in, single point | 24 h; 100% = twice the neutral-well signal | reporter increase, % at 12.5 µM | hit rate 2% among 350,000 | AID 602393, 2012; in the data active = activation above about 40%;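 note: 0% = median of the plate's neutral control wells and 100% = double that signal; a rise in the Bmi1 reporter signal indicates esBAF inhibition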
SMARCA2 act: SMARCA2 (BRM) function activators, primary screen, cell-based, luminescence, high throughput; MG213 cells, MMTV-luciferase reporter, dexamethasone, overnight; activation, % at 9.1 µM; hit rate 1% among 370,000; in the data active = activation above about 7.8%;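 note: 0% = vehicle wells and 100% = reference activator wells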
697 NFkB inh: inhibitors of PMA/ionomycin-induced NF-kB reporter, 697 cells, primary screen, B-cell NF-kB inhibitor project, cell-based, luminescence, uHTS; 697 B-cell NF-kB luciferase reporter, 16 h; inhibition, % at 4 µM; hit rate 0.33% among 330,000; AID 435022, 2010; in the data active = inhibition above about 35%
Starred values were filed as active, the others as inactive; · = no result given. This is a sample that favours compounds with a hit; in the whole collection about 3.3% have one here.

SMILES | Gli-Sufu block | Jurkat NFkB inh | esBAF inh | SMARCA2 act | 697 NFkB inh
COc1cc(OC)cc(-c2cc3ccccc3c(=O)o2)c1 | -42.3 | -9.0 | 47.6* | -0.8 | -47.5
CCNC(=O)c1sc2cc(C)ccc2c1Cl | -35.8 | -40.9 | 24.3* | 4.6 | -14.0
COc1ccc(-c2nn(-c3ccccc3)cc2/C=C(\CC(=O)O)c2nc3ccccc3s2)cc1OC | -2.6 | 1.6 | 40.3* | 2.1 | -31.3
CCOC(=O)c1ccc(NC(=O)c2cc(F)c(F)cc2Cl)cc1 | -7.5 | -24.1 | 22.5 | -3.5 | -22.7
COC(=O)/C=C1\C(=O)N(c2nc3ccc(OC)cc3s2)C(=S)N1c1ccc(F)cc1 | · | 10.3 | · | · | -3.2
Cc1ccccc1C(=O)N=c1sccn1C | -15.1 | -8.7 | · | -1.0 | 2.4
CN(C)C(=O)[C@@H]1[C@@H](CO)[C@@H]2Cn3c(ccc(-c4cccc(F)c4)c3=O)[C@H]1N2Cc1ccccc1 | · | · | 2.9 | · | ·
CCOC1=C2[C@@H](CN(S(=O)(=O)c3ccc(C)cc3)[C@H]2c2cccc3ccccc23)[C@H]2C(=O)N(c3ccccc3)C(=O)[C@H]2C1 | · | · | -0.9 | 1.2 | ·
CN1CCN(C(=O)C[C@H]2CC[C@@H]3[C@H](COC[C@@H](O)CN3C(=O)C3CCCC3)O2)CC1 | · | · | -2.0 | · | ·
COc1ccc(C=NNc2ccc([N+](=O)[O-])cn2)cc1 | -80.4 | · | 52.4* | 4.2 | ·
CCCCN1C(=O)/C(=C2\SC(N3CCCCC3)=NC2=O)c2ccccc21 | -6.3 | -52.5 | 51.4* | 5.8 | -83.4
Cc1ccc(C(=O)NCc2ccc3c(c2)CCO3)cc1C | -25.0 | -24.5 | · | 1.9 | -29.9
C[C@H]1CN([C@@H](C)CO)C(=O)c2cccc(NS(C)(=O)=O)c2O[C@H]1CN(C)Cc1ccc2c(c1)OCO2 | · | · | 0.2 | · | ·
COc1ccc(Cn2nnc(C(=O)Nc3ccc(F)cc3)c2N)cc1 | -14.4 | 9.4 | 9.1 | -4.9 | -0.7
O=C(C1CCCN(S(=O)(=O)c2ccc(F)cc2)C1)N1CCOCC1 (stereo not given) | -74.2 | · | 55.2* | 4.7 | ·
Cc1cc(C(=O)OCC(=O)N2CCc3ccccc32)c(C)o1 | 4.8 | -7.4 | 49.8* | 0.9 | -9.4
C/C(=N\NC(=O)COc1ccc(C(C)(C)C)cc1)c1ccc(-n2ccnc2)cc1 | -31.1 | -69.0 | 47.5* | -0.2 | -5.2
C[C@@H]1CCCCO[C@H](CN(C)Cc2ccccc2)[C@@H](C)CN([C@@H](C)CO)C(=O)c2cc(NC(=O)C3CCCCC3)ccc2O1 | · | · | -1.5 | · | ·
COc1ccc2nc(-c3ccccc3)[nH]c(=O)c2c1 | -63.3 | · | 44.4* | 3.0 | ·
Cc1cccc(/N=C/c2c(O)[nH]c3ccccc23)n1 | -85.7 | -71.1 | 74.0* | 3.2 | -95.1
CCc1ccc(NC(=O)c2cc(CC(C)C)on2)cc1 | -47.1 | -124.1 | 70.6* | 4.3 | -21.3
Cn1c(=O)c(C(=O)NCc2ccccc2)c(O)c2ccccc21 | -38.1 | -14.3 | 45.3* | 1.4 | -20.6
O=[N+]([O-])c1ccc2oc(C3CCCCC3)nc2c1 | 21.6 | -28.3 | 44.3* | 4.9 | -7.3
O=C(NCc1ccco1)c1cc(-c2ccccc2)on1 | -66.2 | -59.4 | 104.6* | 0.0 | -34.0
Cc1ccc(-c2cc(=O)c3ccccc3[nH]2)cc1 | -10.3 | 1.9 | 2.8 | 4.1 | -28.1
SMILES | Gli-Sufu block | Jurkat NFkB inh | esBAF inh | SMARCA2 act | 697 NFkB inh
O=C(CCn1c(=O)oc2ccccc21)N1CCc2ccccc21 | -23.2 | -25.6 | 41.4* | -1.2 | -54.5
COc1ccc(NC(=O)N(C)C[C@H]2Oc3c(NS(=O)(=O)c4ccc(C)cc4)cccc3C(=O)N([C@H](C)CO)C[C@@H]2C)cc1 | · | · | -1.1 | · | ·
COC(=O)c1cc(-c2ccccc2)sc1N | · | -10.1 | 51.3* | -0.2 | -24.2
CC(OC(=O)Nc1cccc(Cl)c1)C(=O)OC1CCCCC1 (stereo not given) | -16.9 | · | 53.5* | -1.8 | ·
O=C(O)c1cccc(NC(=S)NC(=O)c2ccc(-c3ccccc3)cc2)c1 | -44.0 | -1.5 | · | 0.5 | -67.6
O=c1oc(-c2cccs2)nc2sc3c(c12)CCCCC3 | -37.3 | -7.6 | 43.0* | -0.2 | -133.3
C(=NOCCc1ccccc1)c1ccccn1 | -67.8 | · | 95.2* | 4.0 | ·
Cc1ccccc1OCc1nnc2c3cnn(C)c3ncn12 | -48.1 | -17.7 | 54.2* | -0.1 | -64.6
